# Compound activity as filed in PubChem BioAssay.
# BAZ2B block – blocks human BAZ2B. AlphaScreen BAZ2B-H3K14Ac peptide displacement. Potency, µM (titrated, usually from 114 µM), without a hit: at the highest dose activity change, negative = inhibition, most hits filed as inhibitors. Q9UIF8. 360,000 tested, 4.4% active. AID 504333; also: % is scaled to controls: 0 for no effect and ±100 for the full control effect; nearly all actives have a fitted effect of over 60% in size
#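 AlphaScreen luminescence quantifies BAZ2B engagement of H3K14Ac peptide; the protein and biotinylated peptide are both at 50 nM final, buffer PBS pH 7.4 with 0.01% Tween-20, all steps at room temperature.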
# G9a block – G9a (human) methyltransferase inhibition | 350,000 tested, 8.8% active | G9a H3K9 monomethylation, AlphaScreen, 2 h | Potency, µM (highest dose often 102 µM), for inactives: at the top dose activity, negative = inhibition, actives largely listed as inhibitors | AID 504332 | Q96KQ7; also: % is scaled to controls: 0 for no effect and ±100 for the full control effect; nearly all actives have a fitted effect of over 75% in size
# Target sequence (Q96KQ7 913-1193 limits assumed): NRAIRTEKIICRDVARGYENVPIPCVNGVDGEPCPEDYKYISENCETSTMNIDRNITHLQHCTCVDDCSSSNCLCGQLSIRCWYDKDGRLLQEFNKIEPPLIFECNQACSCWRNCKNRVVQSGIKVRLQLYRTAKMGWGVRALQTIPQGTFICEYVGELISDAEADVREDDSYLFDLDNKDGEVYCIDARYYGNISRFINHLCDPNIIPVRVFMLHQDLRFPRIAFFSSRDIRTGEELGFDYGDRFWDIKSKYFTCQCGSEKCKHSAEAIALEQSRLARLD
#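 G9a (20 nM) preincubated 15 min RT with compounds, then 500 nM biotinylated H3K9 peptide and 20 uM SAM added; 2 h RT reaction. Monomethyl-H3K9 product detected by AlphaScreen with anti-H3K9me1 antibody, streptavidin donor and anti-rabbit IgG acceptor beads.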
# Sfp PPTase inh – Sfp phosphopantetheinyl transferase inhibition; 310,000 tested, 3.5% active; Biochemical Sfp PPTase activity, qHTS; Q9F4F7; Potency, µM, inactives show largest response in the series, negative = inhibition, hits mostly inhibitors;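 also: the enzyme is Sfp with the accession as filed and its product quenches rhodamine fluorescence; 0% = enzyme reaction without inhibitor and -100% = no enzyme wells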
#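 Buffer: 50 mM Hepes-Na pH 7.6, 10 mM MgCl2, 0.01% Nonidet P-40, 0.01% BSA. Enzyme 15 nM, pre-exposed to compound 15 min; substrates then added and fluorescence change tracked over 30 min.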
# JMJD2A Tudor – blocks the human JMJD2A Tudor domain; AID 504339; O75164; Potency, µM (doses to about 114 µM), without a hit: at the top dose activity change, negative = inhibition, usual class: inhibitors; AlphaScreen JMJD2A-Tudor / H3K4me3 peptide binding; 390,000 tested, 4.4% active; also: % is scaled to controls: 0 for no effect and ±100 for the full control effect; nearly all actives have a fitted effect of over 50% in size
# HP1b binding inh – blocks HP1-beta chromodomain binding to methylated histone tails; P83916; AlphaScreen HP1-beta / biotin-H3K9me3 peptide binding; Potency, µM (titrated, usually from 114 µM), for inactives: top-dose activity change, negative = inhibition, actives largely listed as inhibitors; 390,000 tested, 0.56% active; also: nearly all actives have a fitted effect of over 70% in size
# Target sequence (P83916 whole entry, looked up): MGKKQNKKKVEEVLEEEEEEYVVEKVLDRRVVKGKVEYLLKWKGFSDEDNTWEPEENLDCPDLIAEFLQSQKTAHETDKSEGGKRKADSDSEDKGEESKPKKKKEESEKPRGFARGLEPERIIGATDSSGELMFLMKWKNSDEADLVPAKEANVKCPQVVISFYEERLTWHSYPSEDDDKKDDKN
#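 Compound inhibition of the preformed complex between 50 nM HP1-beta and 50 nM biotinylated H3K9me3 peptide was read by AlphaScreen. Buffer was PBS pH 7.4 with 0.01% Tween-20. Incubations ran 30 min at room temperature, with 10 ug/mL donor/acceptor beads.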
# The depositor's hits bear a star; ? = inconclusive; nt = not tested or not shown; [ ] = remark or other dose. Most compounds without a hit are left out; they make up all but 12% or so of the library. Calls follow the shape of the dose curve; as a rule, active = well fitted curve in the direction sought with a large enough effect; inconclusive = small, poorly fitted or top-dose-only effect, or another doubt; inactive = no such curve, though single readings can be large; an effect the other way counts as inactive or inconclusive. Potency is read from the fitted curve at half-maximal effect.
SMILES,BAZ2B block,G9a block,Sfp PPTase inh,JMJD2A Tudor,HP1b binding inh
COc1ccccc1CNCC(=O)Nc1ccc(C(F)(F)F)cc1,56µM*,22µM*,-4%,-14%,6%
COc1ccc(-c2nc(C#N)c(NCCc3ccccc3)o2)cc1,1%,-11%[59 µM],-2%,-8%,23%
COc1ccccc1CN(C)C(=O)C(NC(=O)Cc1cccc2ccccc12)C(C)C (centres undefined),-9%,7.9µM*,10%,-28%,9%[57 µM]
CC(C)c1ccc(CNC(=O)C(=O)Nc2nccs2)cc1,-5%,7.1µM*,-1%,?,11%
O=C(c1ccccc1)C1C(=O)c2ccccc2C1=O,-35%,-13%[2.33 µM],21%,-24%,32%
CCOC(=O)N1CCN(CCc2ccccc2)CC1,0%,-10%,16%,-11%,29%
CC1CCCCN1C(=O)COC(=O)c1cc([N+](=O)[O-])ccc1N1CCOCC1 (centres undefined),8%,45µM*,nt,-8%,17%
CC(=O)N1c2ccccc2[C@@H](C)[C@@H]1C,1%,13%[0.501 µM],nt,-6%,17%
COc1ccccc1Nc1nc2c(C)cccc2cc1C#N,17%,51%[12.7 µM],1%,10%,23%
N#Cc1cccc2c1-c1ccccc1/C2=N/NC(N)=O,-24%,7%,0%,-28%,12%
CCSc1cc(N2CCCC2)nc(-c2cccc(C)c2)n1,66%,23%[59 µM],-8%,67%,76%
Cc1cc(C)c(C#N)c(SCc2ccccc2[N+](=O)[O-])n1,-33%,10µM*,-6%,-13%,27%
COc1ccc(-n2nc(C(=O)N3CCC(C#N)CC3)c3c4ccccc4n(C)c3c2=O)cc1,nt,nt,nt,-14%,25%
COc1ccc(CNC(=O)CC2(CC(=O)O)CCCCC2)cc1,1%,4%,12%,-15%,61%
S=c1[nH]nc(COc2ccccc2)n1/N=C/c1cccc(Br)c1,-29%,8.9µM*,?,?,-5%
Cc1occc1-c1nnc(SCC(=O)c2ccc(F)cc2)n1Cc1ccco1,50µM*,10µM*,?,-30%,-3%
COc1ccc(-c2nsc(SCC(=O)NCc3ccc4c(c3)OCO4)n2)cc1,-4%,25µM*,-8%,4%,50%
Clc1nssc1=Nc1nncs1,50µM*,0%[0.501 µM],nt,22µM*,?
O=C(CSCc1ccc(F)cc1)Nc1ccc(N2CCOCC2)cc1N1CCOCC1,-38%,-1%[12.7 µM],nt,-24%,15%
Nc1nc(Sc2ccc([N+](=O)[O-])c3nonc23)c2[nH]cnc2n1,nt,nt,nt,28µM*,8.9µM*
Oc1ccccc1N=Cc1ccc[nH]1,?,-11%[12.7 µM],25µM*,-10%,31%
CC(=NNC(=S)N1CC2CCC(CC2)C1)c1ccncn1,nt,nt,nt,14µM*,?
NS(=O)(=O)c1ccc(CCNC(=O)c2ccc3nc(Cc4ccccc4)oc3c2)cc1,1%,-3%[59 µM],nt,-6%,21%[57 µM]
CN(C)c1ccc(NC(=O)Nc2csc3ccccc23)cc1,35µM*,8.9µM*,19%,?,-8%
Cc1ccc2[nH]c(=O)c(CN(CC3CCCO3)C(=S)NCc3ccco3)cc2c1 (centres undefined),-38%,-8%[59 µM],-5%,-9%,6%
SMILES,BAZ2B block,G9a block,Sfp PPTase inh,JMJD2A Tudor,HP1b binding inh
COc1ccc(CNC(=O)C(C)Sc2nc(-c3ccccc3)cc(C(F)(F)F)n2)cc1 (centres undefined),3%,11%[59 µM],nt,-10%,45%
C#CCOCCOCCOCCNc1nc(N2CCN(C(=O)[C@H]([C@@H](C)CC)n3cc([C@@H](N)CC(C)C)nn3)CC2)nc(N2CCN(C(=O)[C@H](CCCCN)n3cc([C@@H](N)CC(C)C)nn3)CC2)n1,?,-115%[59 µM],2%,56µM*,6%
COc1ccc(CNC(=O)c2cc(-c3cccs3)on2)cc1,-16%,-32%,-4%,-3%,26%
COCCNCCCCOc1ccccc1-c1ccccc1,56µM*,7.1µM*,23%,3.2µM*,?
Cc1ccc(/C=C/C(=O)Nc2ccccc2C(N)=O)o1,-2%[57.1 µM],10µM*,nt,-18%,5%
Cc1c(NC(=O)CCSc2ccc(Cl)cc2)c(=O)n(-c2ccccc2)n1C,-4%,11%,19%,8%,26%
COc1ccc(CCNC(=O)c2cc3c(=O)n4cccc(C)c4nc3s2)cc1OC,10%,28µM*,24%,-4%,16%
COc1cccc(CC(=O)Nc2c(C(=O)N3CCN(c4ccccc4)CC3)oc3ccccc23)c1,0%,-9%[59 µM],nt,-12%,7%
O=C(c1ccc([N+](=O)[O-])cc1)n1nc(-c2ccccc2)nc1NCc1ccc(F)cc1,?,?,-4%,?,?
CCCNC(=O)C(=O)NCC1CCCN1CC (centres undefined),-13%,-8%[59 µM],2%,-14%,8%
CCCCn1c(N)c(N(CC(C)C)C(=O)C2CC(=O)N(c3ccc4c(c3)OCCO4)C2)c(=O)[nH]c1=O (centres undefined),10%,-42%,nt,-1%,5%
CCN1/C(=C\C(C)=O)Sc2ccc(OC)cc21,-28%,5µM*,2%,-23%,12%
Cn1c(=O)[nH]c(=O)c2c1nc(CN1CCN(c3ccccc3)CC1)n2Cc1c(F)cccc1Cl,-9%,?,nt,-16%,23%
O=C(c1ccc(CNS(=O)(=O)c2cccc(Cl)c2)cc1)N1CCCCC1,-1%,0%[12.7 µM],1%,1%,33%
COc1ccccc1-n1cnc2cc(NCc3cccs3)ccc21,45µM*,?,-11%,45µM*,?
CCC(Sc1nc2ccc(N)cc2s1)C(=O)Nc1nccs1 (centres undefined),-32%,13µM*,-5%,50µM*,26%
Cc1cc(C)n2c(SCC(=O)Nc3ccc(F)cc3)nnc2n1,-2%,11µM*,16µM*,-2%,?
COc1cccc(CNC(=O)CCNS(=O)(=O)c2cccs2)c1,-4%,?,6%,3%,22%
CCOc1ccc(C(=O)NCC(=O)Nc2ccc3c(c2)OCO3)cc1OCC,-15%,50µM*,nt,?,-9%
Cc1c(C(=O)N(C)C)c2cc(Cl)ccc2n1O,3%,?,3%,-7%,18%
CCC1C(=O)N=C(SCC(=O)Nc2ccc(Br)cn2)NC1=O (centres undefined),-19%,?,4%,?,21%
